The record followed here is ChEMBL document CHEMBL3988442, “University of Dundee, Small-Polar-MMV Screening Library” (2021).

For some of these results: Measured potencies and affinities stand elsewhere.

Common to all, as to design: scale not given: direction of the effect not stated beside the values
Test [1] concerns the target Protein translocase subunit SecA (Escherichia coli (strain K12)) (UniProt P10408). The experiment in a line: Assay to Identify E. coli SecA ATPase Inhibitors. Type of test: functional. The following applies: 30 µM.
The target of test [2] is T1, Ubiquitin-activating enzyme e1, putative (Leishmania donovani (strain BPK282A1)) (UniProt E9BSI1).
T1 sequence (whole entry): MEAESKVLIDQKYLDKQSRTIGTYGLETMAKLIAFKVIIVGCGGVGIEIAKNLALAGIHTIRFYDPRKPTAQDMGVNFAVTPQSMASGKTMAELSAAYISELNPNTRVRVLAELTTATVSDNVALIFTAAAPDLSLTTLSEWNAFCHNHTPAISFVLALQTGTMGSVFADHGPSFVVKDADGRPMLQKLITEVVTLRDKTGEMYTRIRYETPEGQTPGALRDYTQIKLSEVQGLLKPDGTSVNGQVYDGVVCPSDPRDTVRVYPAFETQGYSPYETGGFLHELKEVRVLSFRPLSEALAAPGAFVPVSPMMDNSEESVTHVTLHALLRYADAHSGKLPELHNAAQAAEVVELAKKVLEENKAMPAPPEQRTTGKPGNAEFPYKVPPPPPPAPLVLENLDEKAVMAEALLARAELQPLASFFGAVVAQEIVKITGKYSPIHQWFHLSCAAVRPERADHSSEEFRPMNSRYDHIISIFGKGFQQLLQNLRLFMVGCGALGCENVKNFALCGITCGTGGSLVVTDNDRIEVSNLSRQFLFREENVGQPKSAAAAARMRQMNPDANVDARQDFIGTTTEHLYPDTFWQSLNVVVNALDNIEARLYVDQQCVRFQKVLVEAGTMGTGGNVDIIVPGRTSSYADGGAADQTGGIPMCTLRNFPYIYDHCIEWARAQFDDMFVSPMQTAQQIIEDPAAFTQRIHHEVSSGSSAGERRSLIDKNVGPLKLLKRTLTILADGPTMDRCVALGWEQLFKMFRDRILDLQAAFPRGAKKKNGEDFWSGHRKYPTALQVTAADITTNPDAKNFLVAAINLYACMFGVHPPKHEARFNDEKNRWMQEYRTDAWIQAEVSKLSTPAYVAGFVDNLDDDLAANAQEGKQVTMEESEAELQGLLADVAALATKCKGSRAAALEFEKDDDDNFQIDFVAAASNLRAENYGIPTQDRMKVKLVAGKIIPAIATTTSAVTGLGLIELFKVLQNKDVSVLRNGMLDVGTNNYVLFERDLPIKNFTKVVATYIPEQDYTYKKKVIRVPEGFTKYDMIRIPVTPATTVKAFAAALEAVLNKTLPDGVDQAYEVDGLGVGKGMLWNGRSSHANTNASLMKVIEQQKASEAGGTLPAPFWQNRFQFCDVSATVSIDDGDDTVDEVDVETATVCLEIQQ
The experiment in a line: Leishmania donovani Ubiquitin Activating Enzyme (LdE1). Type of test: functional. The following applies: 30 µM.

In test [3] the target is AMP-activated protein kinase, AMPK (Homo sapiens) (UniProt P54646+O43741+P54619+Q9UGJ0+Q9Y478+Q13131+Q9UGI9). The experiment in a line: AMP-dependent Kinase enzyme assay. An in vitro enzyme assay that detects ADP turnover that is directly proportional to AMPK activity. This uses naive AMPK that is activated during the assay with MK-8722. Type of test: functional. The following applies: 30 µM.

Test [4] has as its target Sialic acid-binding Ig-like lectin 9 (Homo sapiens) (UniProt Q9Y336). The experiment in a line: Hs-Siglec9 ALPHAscreen SOP 20170721. The settings on record: 10 µM.
A further test relates to Trypanosoma cruzi. Briefly: Trypanosoma cruzi phosphomannomutase and mannose-1-phosphate guanylyltransferase assay. The class given is functional. The settings on record: 10 µM.
Test [5] deals with T2, Arginase-2, mitochondrial (Homo sapiens) (UniProt P78540).
T2 sequence (whole entry): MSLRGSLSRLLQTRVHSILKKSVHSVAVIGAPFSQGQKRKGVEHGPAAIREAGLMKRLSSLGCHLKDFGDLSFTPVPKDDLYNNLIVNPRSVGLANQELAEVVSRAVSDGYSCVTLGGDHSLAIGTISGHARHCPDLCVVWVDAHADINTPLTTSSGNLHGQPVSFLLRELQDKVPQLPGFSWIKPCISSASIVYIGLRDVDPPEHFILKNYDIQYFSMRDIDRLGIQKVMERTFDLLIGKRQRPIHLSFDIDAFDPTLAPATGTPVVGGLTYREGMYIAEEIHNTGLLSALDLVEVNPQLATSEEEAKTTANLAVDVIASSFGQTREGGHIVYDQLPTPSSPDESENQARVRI
Briefly: in vitro enzyme assay to detect the production of urea directly proportional to the activity of Arginase II. Further: in the data most compounds retested in dose-response had high values. The following applies: 33.3 µM. Type of test: functional.

In test [6] the target is T3, Proteasome subunit beta (Trypanosoma cruzi) (UniProt O96673).
T3 sequence (whole entry): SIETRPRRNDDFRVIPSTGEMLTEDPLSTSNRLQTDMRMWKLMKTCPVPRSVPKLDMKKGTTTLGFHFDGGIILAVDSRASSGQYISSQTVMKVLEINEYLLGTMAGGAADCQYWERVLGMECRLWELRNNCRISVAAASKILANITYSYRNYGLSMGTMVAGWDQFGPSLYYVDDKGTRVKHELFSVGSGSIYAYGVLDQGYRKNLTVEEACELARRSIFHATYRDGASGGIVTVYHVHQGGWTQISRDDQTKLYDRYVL
The experiment in a line: Trypanosoma cruzi proteasome chymotrypsin-like activity (TcProtChymo) assay. Further: in the data most compounds retested in dose-response had high values. Type of test: functional. The following applies: 9.37 µM.

The species entered for another test is Homo sapiens. The experiment in a line: To identify inhibition of the IFN signalling (Jak-Stat) pathway via expression of an eGFP reporter gene under the control of an IFN-stimulated response element (ISRE) containing MxA promoter. Type of test: functional. The following applies: 30 µM.
For test [7], the target named is T4, Tyrosyl-tRNA synthetase, putative (Trypanosoma cruzi (strain CL Brener)) (UniProt Q4DSP6).
T4 sequence (whole entry): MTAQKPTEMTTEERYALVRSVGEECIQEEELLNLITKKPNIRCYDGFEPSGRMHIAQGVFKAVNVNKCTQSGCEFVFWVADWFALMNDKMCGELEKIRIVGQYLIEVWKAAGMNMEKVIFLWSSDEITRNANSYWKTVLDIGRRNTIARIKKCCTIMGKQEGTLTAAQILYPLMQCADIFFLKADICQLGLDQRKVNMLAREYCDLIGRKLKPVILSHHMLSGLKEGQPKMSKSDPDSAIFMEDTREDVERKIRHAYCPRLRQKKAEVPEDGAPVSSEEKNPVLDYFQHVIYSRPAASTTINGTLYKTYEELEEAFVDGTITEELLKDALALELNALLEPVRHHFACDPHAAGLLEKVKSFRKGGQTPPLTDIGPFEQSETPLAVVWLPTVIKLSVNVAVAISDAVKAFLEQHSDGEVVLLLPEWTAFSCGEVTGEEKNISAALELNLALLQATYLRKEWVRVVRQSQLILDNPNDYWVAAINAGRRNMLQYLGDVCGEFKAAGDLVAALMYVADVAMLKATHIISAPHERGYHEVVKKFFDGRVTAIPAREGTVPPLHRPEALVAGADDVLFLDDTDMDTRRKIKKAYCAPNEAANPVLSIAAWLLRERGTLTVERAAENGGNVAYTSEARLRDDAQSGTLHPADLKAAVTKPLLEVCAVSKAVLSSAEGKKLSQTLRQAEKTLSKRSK
The experiment in a line: Trypanosoma cruzi tyrosyl tRNA synthetase (TcYRS) _High Tyrosine SOP. Further: in the data most compounds retested in dose-response had high values. The class given is functional. The following applies: 30 µM.

The target of test [8] is T4, Tyrosyl-tRNA synthetase, putative (Trypanosoma cruzi (strain CL Brener)). The experiment in a line: Trypanosoma cruzi tyrosyl tRNA synthetase (TcYRS) SOP. The class given is functional. The following applies: 30 µM.
Test [9] concerns the target Chromo domain-containing protein 1 (Saccharomyces cerevisiae (strain ATCC 204508 / S288c) (Baker's yeast)) (UniProt P32657). Briefly: ScCHD-1 Enzyme Inhibition Assay. Further: in the data most compounds retested in dose-response had high values. The class given is functional. The following applies: 30 µM.

Sequence of Sialic acid-binding Ig-like lectin 9 (Homo sapiens) (Q9Y336 whole entry): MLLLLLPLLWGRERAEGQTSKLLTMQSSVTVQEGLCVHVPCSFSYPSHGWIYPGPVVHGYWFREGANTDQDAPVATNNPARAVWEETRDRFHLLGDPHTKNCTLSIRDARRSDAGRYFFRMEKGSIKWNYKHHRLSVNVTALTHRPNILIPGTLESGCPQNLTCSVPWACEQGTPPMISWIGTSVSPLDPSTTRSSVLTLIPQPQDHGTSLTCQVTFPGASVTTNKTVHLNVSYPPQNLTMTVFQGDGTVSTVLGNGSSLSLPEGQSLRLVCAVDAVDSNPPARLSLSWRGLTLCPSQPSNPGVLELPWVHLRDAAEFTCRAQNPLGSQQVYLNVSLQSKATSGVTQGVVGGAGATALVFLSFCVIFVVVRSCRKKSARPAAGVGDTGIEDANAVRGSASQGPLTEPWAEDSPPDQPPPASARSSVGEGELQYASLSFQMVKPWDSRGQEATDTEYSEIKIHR
Sequence of Protein translocase subunit SecA (Escherichia coli (strain K12)) (P10408 whole entry): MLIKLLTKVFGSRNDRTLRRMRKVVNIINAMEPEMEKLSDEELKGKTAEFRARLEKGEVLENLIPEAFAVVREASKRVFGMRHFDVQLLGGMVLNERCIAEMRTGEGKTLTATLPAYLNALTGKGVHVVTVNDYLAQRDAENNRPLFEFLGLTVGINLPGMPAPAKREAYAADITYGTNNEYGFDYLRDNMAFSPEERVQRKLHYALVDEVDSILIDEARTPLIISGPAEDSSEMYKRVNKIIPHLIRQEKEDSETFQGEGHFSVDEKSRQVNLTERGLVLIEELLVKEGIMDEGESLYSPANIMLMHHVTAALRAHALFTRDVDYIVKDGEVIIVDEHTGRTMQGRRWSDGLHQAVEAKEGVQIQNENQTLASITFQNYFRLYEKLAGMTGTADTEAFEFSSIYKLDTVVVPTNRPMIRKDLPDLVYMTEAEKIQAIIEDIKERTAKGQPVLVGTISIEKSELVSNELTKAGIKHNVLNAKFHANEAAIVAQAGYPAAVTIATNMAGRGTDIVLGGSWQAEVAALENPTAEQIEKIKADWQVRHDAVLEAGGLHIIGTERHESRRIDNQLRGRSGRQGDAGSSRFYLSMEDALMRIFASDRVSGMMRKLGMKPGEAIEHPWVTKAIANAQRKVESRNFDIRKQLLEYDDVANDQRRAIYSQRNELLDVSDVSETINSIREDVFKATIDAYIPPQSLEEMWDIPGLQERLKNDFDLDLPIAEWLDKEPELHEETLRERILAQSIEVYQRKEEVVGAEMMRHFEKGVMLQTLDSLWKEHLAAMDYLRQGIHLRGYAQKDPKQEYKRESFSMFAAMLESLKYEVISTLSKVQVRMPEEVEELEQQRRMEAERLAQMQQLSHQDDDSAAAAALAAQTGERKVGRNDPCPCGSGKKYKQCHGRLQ
Sequence of Chromo domain-containing protein 1 (Saccharomyces cerevisiae (strain ATCC 204508 / S288c) (Baker's yeast)) (P32657 whole entry, the tested form may be a part): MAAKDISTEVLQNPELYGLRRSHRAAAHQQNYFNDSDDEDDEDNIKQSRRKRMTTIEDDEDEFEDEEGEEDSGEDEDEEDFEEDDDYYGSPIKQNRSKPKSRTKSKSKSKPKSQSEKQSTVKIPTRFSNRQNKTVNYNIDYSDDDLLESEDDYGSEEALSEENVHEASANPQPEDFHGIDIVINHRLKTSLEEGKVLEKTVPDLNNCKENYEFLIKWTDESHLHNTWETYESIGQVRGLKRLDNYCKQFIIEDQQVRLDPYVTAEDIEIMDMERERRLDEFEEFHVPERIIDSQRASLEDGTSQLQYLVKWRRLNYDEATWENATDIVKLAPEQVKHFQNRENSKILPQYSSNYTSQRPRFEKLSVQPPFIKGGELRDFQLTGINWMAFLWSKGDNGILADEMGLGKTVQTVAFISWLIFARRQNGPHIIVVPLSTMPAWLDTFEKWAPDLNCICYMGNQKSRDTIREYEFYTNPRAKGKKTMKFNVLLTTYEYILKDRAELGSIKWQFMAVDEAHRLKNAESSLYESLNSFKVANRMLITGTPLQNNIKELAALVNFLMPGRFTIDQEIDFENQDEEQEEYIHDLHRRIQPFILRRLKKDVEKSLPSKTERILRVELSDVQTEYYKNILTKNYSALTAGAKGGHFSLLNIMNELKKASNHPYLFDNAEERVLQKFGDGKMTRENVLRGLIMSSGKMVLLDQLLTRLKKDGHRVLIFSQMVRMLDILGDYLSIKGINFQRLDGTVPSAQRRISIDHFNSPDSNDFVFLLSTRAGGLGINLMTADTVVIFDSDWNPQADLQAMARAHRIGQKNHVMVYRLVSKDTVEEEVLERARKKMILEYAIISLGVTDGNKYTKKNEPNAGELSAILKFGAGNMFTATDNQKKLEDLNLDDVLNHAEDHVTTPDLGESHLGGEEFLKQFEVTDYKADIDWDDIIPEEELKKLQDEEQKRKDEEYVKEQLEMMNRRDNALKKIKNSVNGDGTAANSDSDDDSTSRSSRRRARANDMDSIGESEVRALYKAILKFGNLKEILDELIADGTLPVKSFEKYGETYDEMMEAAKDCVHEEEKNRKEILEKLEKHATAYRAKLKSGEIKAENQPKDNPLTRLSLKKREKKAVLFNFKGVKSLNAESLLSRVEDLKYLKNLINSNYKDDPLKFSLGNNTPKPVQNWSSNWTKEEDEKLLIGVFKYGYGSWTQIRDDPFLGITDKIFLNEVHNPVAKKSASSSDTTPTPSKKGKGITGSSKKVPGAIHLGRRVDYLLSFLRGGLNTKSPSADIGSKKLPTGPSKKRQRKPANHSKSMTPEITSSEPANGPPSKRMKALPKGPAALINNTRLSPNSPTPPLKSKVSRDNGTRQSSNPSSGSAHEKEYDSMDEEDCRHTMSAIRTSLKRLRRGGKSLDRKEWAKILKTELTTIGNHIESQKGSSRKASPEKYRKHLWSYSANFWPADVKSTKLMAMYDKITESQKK

Consider `COc1ccc(NC(C)=O)c(N2CCN(C(C)=O)CC2)n1`, for which the Percent Effect in test [1] was -3.73%; in test [2] it was -2.7%; in test [3], -14.1%; in test [4], -3.66%; in the test with Trypanosoma cruzi, -3.32%; in test [5], 0%. In addition, the Percent Effect in test [6] is 7.35%; in the test listed under Homo sapiens, -1.36%; in test [7], 7.92%; in [8] it was 8.54%; in test [9], 15.3%.

Consider `O=C(c1cn(-c2cc(N3CCSCC3)ncn2)cn1)N1CCSCC1`, for which the Percent Effect is -2.69% in [1]; 8.22% in [2]; -3.54% in test [3]; -3.87% in test [4]; 6.27% in the test on Trypanosoma cruzi; -1.82% in test [5]. The Percent Effect in test [6] was 24%; in the test listed under Homo sapiens, -3.38%; in test [7] it was 7.53%; in test [8] it was 15%; in test [9] it was -3.99%.

Turning to `Cc1ccc2c(c1)CCC21CCN(C(=O)CO)CC1`, the Percent Effect is -2.81% in test [1]; 5.2% in test [2]; -0.185% in test [3]; 17.2% in test [4]; 6.79% in the test with Trypanosoma cruzi; -20.7% in test [5]. Besides, the Percent Effect in [6] is 12.8%; in the test filed under Homo sapiens it was 15.4%; in test [7] it was 4.3%; in test [8], 6.17%; in [9], -7.19%.

Consider `CCn1ncc2c1CCCC2NCC1=Cc2ccccc2OC1` (stereo not drawn), for which the Percent Effect in [1] was -4.51%; in test [2], 3.8%; in test [3], 4.34%; in test [4], 0.918%; in the test with Trypanosoma cruzi, 1.95%; in [5] it was -7.1%. Moreover, the Percent Effect is 10.1% in test [6]; 13.4% in the test filed under Homo sapiens; 4.17% in test [7]; 7.59% in test [8]; -2% in test [9].

In the case of `CCN(CC1CCCO1)C(=O)Nc1cc(OC)c(OC)cc1C` (stereo not drawn), the Percent Effect is -8.28% in [1]; 27.9% in test [2]; -14.4% in test [3]; 12.7% in test [4]; 4.06% in the test with Trypanosoma cruzi; -2.28% in [5]. Besides, the Percent Effect in test [6] is 9.26%; in the test listed under Homo sapiens it was -8.32%; in test [7] it was 8.37%; in test [8], 21.5%; in [9], -9.07%.

`Cc1nccc(N2CCC(=O)N(Cc3ccc(F)cc3)C(C(C)C)C2)n1` (stereo not drawn): the Percent Effect is -2.94% in test [1]; 1.39% in test [2]; 1.69% in test [3]; -1.4% in test [4]; -1.07% in the test with Trypanosoma cruzi; -0.883% in [5]. Also, the Percent Effect in [6] is 4.56%; in the test filed under Homo sapiens, -6.54%; in test [7], 0%; in test [8] it was 2.56%; in [9], 1.68%.

As to `COCCN1CCN(Cc2noc(C3CC3)n2)CC1C` (stereo not drawn), the Percent Effect in test [1] is 0.0669%; in [2] it was 22.8%; in test [3], -4.5%; in test [4], -13.4%; with Trypanosoma cruzi, -3.87%; in test [5] it was 1.14%. Also, the Percent Effect in test [6] was 10.7%; in the test listed under Homo sapiens it was -0.744%; in test [7] it was 1.48%; in [8], 11.4%; in [9], -3.63%.

For the molecule `CN(C)C(=O)N1C[C@@H]2CC[C@H](C1)N(C(=O)CCCn1cncn1)C2`, the Percent Effect in test [1] was -2.38%; in test [2] it was 2.7%; in [3], 0.473%; in [4] it was 0.611%; with Trypanosoma cruzi it was 1.74%; in [5], 1.43%. The Percent Effect in test [6] is 19%; in the test filed under Homo sapiens, -5.66%; in test [7] it was 8.99%; in test [8], 21.9%; in test [9], -3.6%.
